A selection: hits, their analogues and other compounds. The true share with any hit is near 21%.
DT40 TDP1 CPT – growth inhibition of DT40 Tdp1-/-;hTDP1 cells with camptothecin (screen for TDP1 inhibitors) | chicken DT40 Tdp1-/-;hTDP1 cells + 20 nM CPT, ATP luminescence, 48 h | Potency, µM (doses to about 46.2 µM), hits mostly inhibitors | 420,000 compounds, 12% hits | AID 686979; note: nearly all actives have a fitted effect of over 55% in size
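Chicken DT40 Tdp1-/- cells complemented with human TDP1, 400 cells/well, exposed to compounds plus 20 nM camptothecin for at least 48 h at 37 C; viability read as ATP content by CellTiter-Glo luminescence.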
DT40 TDP1 no CPT – qHTS for Inhibitors of human tyrosyl-DNA phosphodiesterase 1 (TDP1): qHTS in cells in absence of CPT. DT40 Tdp1-/- hTDP1 cells, no CPT, ATP luminescence, 48 h. Potency, µM (titrated, usually from 46.2 µM), most hits filed as inhibitors. 420,000 compounds, 15% hits. AID 686978, 2013; note: nearly all actives have a fitted effect of over 55% in size
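Cells were dispensed at 400 per well, compounds added by pin tool, plates incubated ≥48 hr at 37 °C, then CellTiter-Glo added for 30 min at room temperature before luminescence reading. Line: DT40 Tdp1-/- complemented with hTDP1; camptothecin omitted.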
ELG1 repair inh – blocks ELG1-dependent DNA repair in HEK293T cells; HEK293T ELG1-luciferase reporter, luminescence, 16 h; DNA damage induced by 5-fluorouridine; Potency, µM (titrated, usually from 46.1 µM), actives largely listed as inhibitors; 330,000 compounds, 2.3% hits; AID 504467; note: nearly all actives have a fitted effect of over 55% in size
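HEK293T cells expressing luciferase-tagged ELG1 (2,000/well) received 5-Fluorouridine plus compound or DMSO for 16 hr at 37 °C. Luciferase was read by ONE-Glo luminescence after 30 min at room temperature.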
IL1B secr inh – inhibitors of inflammasome signaling (IL-1 beta secretion); THP-1 LPS/ATP IL-1B secretion, AlphaLISA, 16 h; active compounds read low; 360,000 compounds, 4.7% hits; activity change, % at 57.5 µM; in the data active = activity change below about -50%; inconclusive = mostly about -30% to -49%
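Secreted IL-1B measured by AlphaLISA bead assay after 16 h compound exposure of THP-1 cells; compounds (final up to 57.5 uM) added 1 h before LPS (250 ng/mL) and ATP (1.25 mM) stimulation; lower signal means less secretion.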
Gal4-VP16 FLuc – Gal4-VP16 reporter inhibition counter-screen | Potency, µM (top dose mostly 53.6 µM), hits mostly inhibitors | 310,000 compounds, 3.5% hits | AID 2546 | Drosophila S2 Gal4-VP16 UAS-luciferase, luminescence, 20 h;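 note: Gal4-VP16 expression switched on by copper sulfate through the metallothionein promoter; nearly all actives have a fitted effect of over 50% in size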
RORgamma inh – inhibitors of mouse ROR gamma transcriptional activity; Potency, µM (doses to about 53.6 µM), most hits filed as inhibitors; 310,000 compounds, 5.4% hits; Drosophila S2 Gal4-RORgamma UAS-luciferase reporter, 20 h; AID 2551; note: nearly all actives have a fitted effect of over 60% in size
Target sequence (P51450 whole entry, looked up, the tested form may be a part): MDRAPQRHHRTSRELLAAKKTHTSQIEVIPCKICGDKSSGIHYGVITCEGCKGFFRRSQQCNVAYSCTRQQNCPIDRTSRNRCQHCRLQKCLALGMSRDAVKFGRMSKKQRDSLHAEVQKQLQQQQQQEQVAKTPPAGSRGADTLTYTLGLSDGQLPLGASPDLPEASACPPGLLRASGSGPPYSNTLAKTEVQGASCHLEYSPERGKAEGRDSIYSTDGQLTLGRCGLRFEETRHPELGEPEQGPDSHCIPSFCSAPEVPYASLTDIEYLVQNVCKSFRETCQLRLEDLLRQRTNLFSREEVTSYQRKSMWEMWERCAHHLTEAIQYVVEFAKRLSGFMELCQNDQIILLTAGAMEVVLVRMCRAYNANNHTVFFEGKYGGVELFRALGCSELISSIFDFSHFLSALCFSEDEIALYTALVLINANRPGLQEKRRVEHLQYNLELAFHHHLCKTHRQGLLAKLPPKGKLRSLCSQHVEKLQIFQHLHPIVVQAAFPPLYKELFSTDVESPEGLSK
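Drosophila Schneider cells stably carrying a metallothionein-driven Gal4 DBD–ROR gamma fusion and a UAS-Photinus luciferase reporter were exposed to compound for 1 hr, then induced with copper sulfate (700 uM final) for 20 hr at ambient temperature before luminescence reading.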
Hits are given with their value; n = inactive; u = inconclusive; x = no result given; [ ] = dose if it differs, or a comment. Unless noted, calls come from the whole dose curve; as a rule, active = well fitted curve in the direction sought with a large enough effect; inconclusive = small, poorly fitted or top-dose-only effect, or another doubt; inactive = no such curve, though single readings can be large; an effect the other way counts as inactive or inconclusive.

SMILES	DT40 TDP1 CPT	DT40 TDP1 no CPT	ELG1 repair inh	IL1B secr inh	Gal4-VP16 FLuc	RORgamma inh
COc1ccccc1N(C)S(=O)(=O)c1ccc(C(=O)Nc2nccs2)cc1	u	6.5µM	u	n	x	x
CN(Cc1nccs1)C(=O)c1cc(COc2cccc3cnccc23)on1	7.31µM	10.3µM	u	n	12.6µM	n
O=C(Nc1ccc(C(F)(F)F)cc1)c1cc(S(=O)(=O)NC2CCCCC2)ccc1F	13µM	18.4µM	x	x	x	x
COc1ccc(-c2nc3cnc(N4CCOCC4)nc3n(Cc3cccc(OC)c3)c2=O)cc1	n	n	x	x	n	n
COc1ccccc1/C=C/C(=O)N1CCOCC1	n	n	n	n	n	n
CCC(=O)N1c2ccc(S(=O)(=O)N3CCC(C)CC3)cc2CC1C (stereo not given)	n	n	x	x	x	x
OC(COCc1ccccc1)CN1CCCCC1 (stereo not given)	n	n	u	n	n	n
COC(C[C@@H]1O[C@@H]1[C@@H](O)[C@@H](C)OCc1ccccc1)OC	n	n	n	n	n	n
CC(=O)N(C)c1ccc(NC(=S)Nc2ccc(C(C)C)cc2)cc1	16µM	26µM	u	n	22µM	7.1µM
Cc1[nH]nc2c1C(c1ccoc1)C(C#N)=C(N)O2 (stereo not given)	n	n	n	u	n	n
O=C(N/N=C/c1cn(-c2ccccc2)nc1-c1ccc2c(c1)OCCO2)c1ccncc1	n	n	u	n	5.01µM	2.24µM
COc1ccc(CN2CCN(C(=O)c3cccs3)CC2)cc1	n	n	n	-87.0	n	n
O=C(Nc1cc(Cl)cc(Cl)c1)c1ccc(F)c(S(=O)(=O)NC2CCCC2)c1	16µM	18µM	x	x	x	x
COc1ccccc1N1CCN(C(=O)c2cnc(N3CCCCC3)c3ccccc23)CC1	4.61µM	3.66µM	x	x	x	x
COc1ccc(Nc2nc(-c3ccc4c(c3)NC(=O)CO4)cs2)cc1	u	u	16µM	n	n	n
COc1cc(OC)c(C(=O)OCC(=O)Nc2nnc(-c3ccccc3)o2)cc1OC	n	n	n	n	x	x
CNS(=O)(=O)c1ccc2c3c(cccc13)C(=O)N2C	n	n	u	-83.9	n	n
O=C(NCCc1c[nH]c2ccccc12)C(=O)NCC(c1cccnc1)N1CCN(c2ccccc2)CC1 (stereo not given)	18µM	16µM	u	n	u	u
O=C(Nc1nc(-c2ccco2)c(-c2ccco2)s1)C1CC(=O)N(c2ccc3c(c2)OCCO3)C1 (stereo not given)	16.4µM	u	u	n	n	n
CCC(C(=O)NCc1ccccc1)n1c(-c2cccs2)nc2ccccc21 (stereo not given)	u	u	x	n	x	x
Cc1ccccc1OCC(=O)N/N=C/c1ccc(Sc2nc3ccccc3s2)o1	u	16µM	u	n	n	n
COc1cccc(-c2ccc3ncnc(NCc4cccc(C)c4)c3c2)c1	x	x	16µM	x	x	x
O=[N+]([O-])c1cccc(C(F)(F)F)c1	x	x	x	x	n	n
CCOc1ccc2oc(=O)cc(CN3CCN(c4ccc(OC)cc4)CC3)c2c1	u	20.6µM	x	x	x	x
CCC1CCCCN1C(=S)NC(=O)c1ccc([N+](=O)[O-])cc1 (stereo not given)	u	u	n	n	0.28µM	0.25µM
SMILES	DT40 TDP1 CPT	DT40 TDP1 no CPT	ELG1 repair inh	IL1B secr inh	Gal4-VP16 FLuc	RORgamma inh
CN(CC(=O)Nc1ccccc1Br)C(=O)COc1cccc2c1OC(C)(C)C2	n	n	n	n	x	x
O=C(Nc1ccccc1CC[N+](=O)[O-])N1CCN(c2ccccc2)CC1	u	u	n	n	u	u
CC(O)[C@H]1CNCCN1CC1(c2ccccc2)CC1 (stereo not given in full)	n	n	u	n	x	x
CCOC(=O)c1c(NC(=S)Nc2ccc(Cl)cc2)sc2c1CCN(C)C2	16.4µM	u	n	n	n	n
COc1cc(C(=O)NCCCN2CCCC2=O)cc(Br)c1OCc1ccccc1	u	18.4µM	u	n	x	x
COc1ccc(C(=O)Nc2ccc(N3CCOCC3)cc2)cc1S(=O)(=O)N1CCOCC1	n	n	n	n	x	x

Compound activity: PubChem BioAssay, National Center for Advancing Translational Sciences (NCATS)
